Abeta rescue: compounds reversing amyloid beta toxicity in yeast. yeast expressing A-beta42, growth rescue, OD600, 48 h; response scale: 0% DMSO, 100% iron-clioquinol control. Potency, µM (doses to about 46.1 µM), usual class: activators. 0.063% of 410,000 active. AID 1347071; also: nearly all actives have a fitted effect of over 55% in size
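Yeast growth medium received pinned compounds, then yeast cells expressing toxic A-beta were added; plates incubated at 30 C for 48 hr. Growth read as absorbance at 600 nm, normalized to DMSO and equimolar FeCl3 plus clioquinol controls.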
FUS suppressor: rescues growth of FUS-expressing yeast; S. cerevisiae FUS-expressing, growth rescue, OD600, 24 h; Potency, µM (highest dose often 76.6 µM), most hits filed as activators; 0.24% of 390,000 active; AID 1347120; also: nearly all actives have a fitted effect of over 55% in size
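Yeast expressing FUS under galactose induction, OD 0.005 in 2% galactose medium; compounds in a dilution series, 24 h at 30C. Growth rescue by absorbance at 600 nm; CP55940 positive control, DMSO negative.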
aSyn rescue: rescues yeast growth from alpha-synuclein toxicity. Potency, µM (titrated, usually from 46.1 µM), usual class: activators. Yeast expressing alpha-synuclein, growth rescue, BacTiter-Glo, 24 h. 0.14% of 370,000 active; also: nearly all actives have a fitted effect of over 65% in size
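Galactose-induced alpha-syn yeast (OD600=0.02, raffinose-pregrown) + pinned cpd, 24 hr, 30 deg C; growth by BacTiter-Glo luminescence. Growth restoration scores as activation.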
Akt phos inh: blocks phosphorylation of Akt | activity change, % for hits at 50 µM | 0.32% of 360,000 active | Neuro2A IGF-stimulated pAkt S473 HTRF, 20 min; active compounds read low | AID 651550; in the data active = activity change below about -80%; inconclusive = mostly about -51% to -80%
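Single-point screen (50 µM final compound) in Neuro2A cells stimulated 20 min with 6 nM IGF at 37 deg C. After lysis, Ser473-phosphorylated Akt read by HTRF (ex 330 nm, em 615/665 nm) as the 665/615 ratio.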
TDP-43 yeast inh: TDP-43 toxicity inhibition in yeast. TDP-43 expressing yeast growth rescue, BacTiter-Glo, 24 h. Potency, µM (top dose mostly 46.1 µM), most hits filed as activators. 1.8% of 410,000 active; also: nearly all actives have a fitted effect of over 50% in size
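Galactose-induced TDP-43 yeast, OD600=0.02, compound pinned; 24 hr, 30 deg C; BacTiter-Glo luminescence for growth. Inhibitors of TDP-43 toxicity read as activators.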
Hits are given with their value; [ ] = remark or other dose. Rows were chosen to be rich in hits. Some 2.3% of all compounds tested hit in one or more screens of this group. Unless noted, calls follow the shape of the dose curve; as a rule, active = well fitted curve in the direction sought with a large enough effect; inconclusive = small, poorly fitted or top-dose-only effect, or another doubt; inactive = no such curve, though single readings can be large; an effect the other way counts as inactive or inconclusive.

Cc1cccc(NC(=S)/N=C(\N)Nc2nc(C)c3ccccc3n2)c1 was read as Abeta rescue inconclusive, FUS suppressor inactive, aSyn rescue inactive, Akt phos inh inactive and TDP-43 yeast inh 20µM.
For COc1ccc(NCc2cc3cc4c(cc3n(CC(=O)Nc3ccccc3)c2=O)OCO4)cc1 the results were Abeta rescue inactive, FUS suppressor inactive and TDP-43 yeast inh inactive.
`O=C(CSc1ccc(-c2ccco2)nn1)Nc1ccccc1F` gave Abeta rescue inactive, FUS suppressor inactive, aSyn rescue inactive, Akt phos inh inactive and TDP-43 yeast inh 28µM.
Screening CCCCOc1ccc(CNC(=O)CCCN2C(=O)CSc3c2c(C)nn3-c2ccccc2)cc1 returned Abeta rescue inactive, FUS suppressor inconclusive and TDP-43 yeast inh 28µM.
For COc1ccc(OC)c(NC(=O)CSc2nnc(C3CCCCC3)o2)c1 the results were Abeta rescue inactive, FUS suppressor inactive, aSyn rescue inactive, Akt phos inh inactive and TDP-43 yeast inh inactive.
For COc1cccc2c1C(=O)/C(=C/c1ccc(N(C)C)cc1)C2 the results were aSyn rescue inactive.
Screening Cc1cc(C)n(-c2nc(NC(C)C)nc(NC(C)(C)C)n2)n1 returned aSyn rescue inactive.
Screening O=C(Cc1ccccc1)N1CCN=C1SCc1cccc([N+](=O)[O-])c1 returned Abeta rescue inactive, FUS suppressor inactive, aSyn rescue inactive, Akt phos inh inactive and TDP-43 yeast inh inactive.
`COc1ccccc1Nc1nc(-c2cccs2)cs1` gave Abeta rescue inactive, FUS suppressor inactive, aSyn rescue inactive and TDP-43 yeast inh inconclusive.
`O=C(CSc1nnc(COc2ccc(Cl)cc2Cl)o1)Nc1ccccn1` gave Abeta rescue inactive, FUS suppressor inactive, aSyn rescue inactive, Akt phos inh inactive and TDP-43 yeast inh inactive.
Screening CCCC[C@@H]1Cc2[nH][nH]c(=O)c2[C@H](c2cccc3ccccc23)O1 returned Abeta rescue inactive, FUS suppressor inactive, aSyn rescue inactive, Akt phos inh inactive and TDP-43 yeast inh 11µM.
Screening O=C(Cn1cc(C(=O)c2ccncc2)c(=O)c2cc(F)ccc21)Nc1ccc(Cl)cc1 returned Abeta rescue inactive, FUS suppressor inactive and TDP-43 yeast inh inactive.
Screening Cc1cc(F)ccc1S(=O)(=O)Nc1ccc(C(=O)N2CCCCCC2)cc1 returned Abeta rescue inactive, FUS suppressor inactive, aSyn rescue inactive[1.84 µM], Akt phos inh inactive and TDP-43 yeast inh inactive.
`O=C(Oc1cccc(NC(=O)c2ccco2)c1)c1cccc(S(=O)(=O)N2CCCCC2)c1` gave Abeta rescue inactive, FUS suppressor inactive, aSyn rescue inactive, Akt phos inh -116% and TDP-43 yeast inh inactive.
Screening Cc1cccc(Cc2c(C)nc3c(C(=O)N4CCN(Cc5ccc6c(c5)OCO6)CC4)cnn3c2C)c1 returned Abeta rescue inactive, FUS suppressor inactive, aSyn rescue inactive, Akt phos inh -83% and TDP-43 yeast inh inactive.
Screening CCn1c(=O)c2cc(C(=O)N(C)c3ccc(OC)cc3OC)sc2c2ccccc21 returned Abeta rescue inactive, FUS suppressor 2µM, aSyn rescue inactive, Akt phos inh inactive and TDP-43 yeast inh inactive.
For CCCCCCCNC(=O)C1(CC2CC(c3ccc(Cl)cc3)=NO2)CCN(C(=O)CCCCCBr)CC1 (configuration not stated) the results were Abeta rescue inactive, FUS suppressor 31.6µM, aSyn rescue inactive, Akt phos inh inactive and TDP-43 yeast inh inactive.
For Cc1cc(-c2ccc(C)c(S(=O)(=O)NCc3ccc(Cl)cc3)c2)on1 the results were Abeta rescue inactive, FUS suppressor inactive and TDP-43 yeast inh 32µM.
Screening O=C(CSc1nccn1Cc1ccc(Cl)cc1)Nc1nc2ccccc2s1 returned Abeta rescue inconclusive, FUS suppressor inactive and TDP-43 yeast inh inactive[9.22 µM].
For CC(C)OCCCNC(=O)C(=O)Nc1ccc2nc3n(c(=O)c2c1)CCCCC3 the results were Abeta rescue inactive, FUS suppressor inactive and TDP-43 yeast inh inactive.
O=C1OCCN1C(=O)[C@H]1[C@H](c2ccc(Cl)cc2)C(c2ccc(F)cc2)=NN1c1ccc(Br)cc1 was read as Abeta rescue inactive, FUS suppressor inconclusive, aSyn rescue 10µM, Akt phos inh inactive and TDP-43 yeast inh inactive.
COc1ccc(S(=O)(=O)N2CCCCC2)cc1NC(=S)Nc1ccccc1 was read as Abeta rescue inactive, aSyn rescue inactive, Akt phos inh inactive and TDP-43 yeast inh inactive.
`O=C(CSC1=NS(=O)(=O)c2ccccc21)Nc1ccccc1` gave Abeta rescue inactive, FUS suppressor inactive, aSyn rescue inconclusive, Akt phos inh inactive and TDP-43 yeast inh 35µM.

Compound activity deposited in PubChem by National Center for Advancing Translational Sciences (NCATS).
